# Values without a mark were called inactive.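 The calls were made as follows: active = EC50 at or below 10 µM; inactive = EC50 above 10 µM.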
# Test: FP signal increase by Cy5-IP20 peptide alone, dose response, artefact control for PKA-R2B complex activator project, biochemical, fluorescence polarization, 1536-well HTS (AID 504890)
# Conditions: Cy5-IP20 FP artifact counterscreen, no PKA-R2B complex
row,Compound,EC50 [µM]
1,Nc1ncnc2c1nc(Br)n2[C@@H]1O[C@@H]2COP(=O)(O)O[C@H]2[C@H]1O,> 114
2,O=S(=O)(O)c1cccc2c(N=Nc3ccc(O)c4ncccc34)cccc12,> 114
3,Nc1ncnc2c1nc(Sc1ccc(Cl)cc1)n2[C@@H]1O[C@@H]2COP(=O)(O)O[C@H]2[C@H]1O,> 114
4,CCCC(=O)Nc1ncnc2c1ncn2[C@@H]1O[C@@H]2COP(=O)(O)O[C@H]2[C@H]1OC(=O)CCC,> 114
5,CN(C)c1ccc(N=Nc2ccc(S(=O)(=O)O)cc2)c2ccccc12,> 114
6,CCOP1(=O)OCC2OC(n3cnc4c(N)ncnc43)C(O)C2O1 (centres undefined),> 114
7,CCCC(=O)Nc1ncnc2c1ncn2[C@@H]1O[C@@H]2OP(=O)(O)OC[C@H]2[C@H]1OC(=O)CCC,> 114
8,O=C(O)c1sccc1SCc1ccc(Cl)cc1Cl,> 114
9,Nc1nc2c(nc(Br)n2[C@@H]2O[C@@H]3COP(=O)(O)O[C@H]3[C@H]2O)c(=O)[nH]1,> 114
